MEX-5 binding: MEX-5 zinc finger RNA-binding disruptors – biochemical, C. elegans, fluorescence polarization, MLPCN library, primary screen; Zinc finger protein mex-5 (Caenorhabditis elegans), Q9XUB2; MEX-5/FITC-TCR2 RNA binding; active compounds read low; activity score (negative = inhibition of binding), % at 10 µM; 0.38% of 300,000 active;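 active means inhibition past about -25% in most replicates, and total fluorescence under double the plate's negative control median, limit read from the data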;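 further: 0% = DMSO and -100% = 5 µM competing unlabeled TCR2 RNA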
GLD-1 TGE inh: GLD-1/TGE RNA complex disruptors, primary screen, biochemical, fluorescence polarization; Female germline-specific tumor suppressor gld-1 (Caenorhabditis elegans), Q17339; purified GLD-1 + fluorescein TGE RNA; inhibition, % at 5.96 µM; 0.44% of 320,000 active;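 active means percent inhibition above a per-plate cutoff, the plate mean of test compounds plus 3 SD, cut at about 30% in these data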;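 further: 0% = DMSO wells with GLD-1 and probe and 100% = wells lacking GLD-1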
Target sequence (Q17339 whole entry, looked up): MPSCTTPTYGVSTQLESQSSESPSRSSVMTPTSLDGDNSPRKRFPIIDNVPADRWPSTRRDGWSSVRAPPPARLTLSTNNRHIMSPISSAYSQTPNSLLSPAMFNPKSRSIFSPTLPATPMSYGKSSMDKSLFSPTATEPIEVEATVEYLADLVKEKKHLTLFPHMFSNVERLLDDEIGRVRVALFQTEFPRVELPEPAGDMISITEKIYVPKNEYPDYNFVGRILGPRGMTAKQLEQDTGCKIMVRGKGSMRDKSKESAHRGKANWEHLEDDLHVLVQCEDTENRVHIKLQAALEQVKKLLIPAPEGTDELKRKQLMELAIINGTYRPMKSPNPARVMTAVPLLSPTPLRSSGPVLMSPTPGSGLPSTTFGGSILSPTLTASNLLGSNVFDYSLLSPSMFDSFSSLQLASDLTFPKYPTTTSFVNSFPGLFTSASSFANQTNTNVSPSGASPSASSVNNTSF
E coli Lon inh: inhibitors of E. coli Lon protease, primary screen, biochemical, fluorescence polarization; inhibition, % at 7.94 µM; purified E. coli Lon protease; P0A9M0; AID 602123, 2011; 0.42% of 360,000 active; in the data active means inhibition above about 13%, passing the limit was not always enough;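 further: 0% = enzyme with probe and DMSO and 100% = no enzyme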
EBV gp42 inh: Epstein-Barr virus gp42 inhibitors, primary screen, biochemical, uHTS, fluorescence polarization. Glycoprotein 42 (Epstein-Barr virus (strain AG876)), Q1HVG2. Fluorescence polarization binding assay, mP read-out. inhibition, % (tested at 21.74 µM). 0.42% of 220,000 active. AID 1085, 2008; in the data active means inhibition above about 50%
BCLXL inh: inhibitors of human Bcl-xL, primary screen, biochemical, fluorescence polarization, HTS; Bcl-2-like protein 1 (Homo sapiens), Q07817; GST-Bcl-xL / FITC-Bim BH3 peptide fluorescence polarization; 0.7% of 320,000 active; inhibition, % at 10.9 µM; AID 2129, 2009;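 active means inhibition above the mean of all tested compounds plus 3 SD, cutoff set per campaign, cut at about 30% in these data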;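 further: 0% = DMSO wells and 100% = unlabeled Bim-BH3 peptide competitor; inhibitors lower millipolarization by displacing the labeled peptide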
* hit, by the source's call. Only some compounds are listed: those with a hit (about 1.3% of all), similar ones and a draw of the others.

`COC(=O)CCCC1=CC2=C(c3ccccc3)C(=O)C(C)(OC(=O)C3CCCC3)C(=O)C2=CN1CCc1ccccn1` (configuration not stated) gave MEX-5 binding -16, GLD-1 TGE inh 11, E coli Lon inh 5, EBV gp42 inh 8 and BCLXL inh 29.
Screening CCCn1c(/C=C/c2cc[n+](C)cc2)nc2ccccc21 returned MEX-5 binding 1, GLD-1 TGE inh 30, E coli Lon inh 8 and BCLXL inh 67*.
CC1Cc2ccccc2N1Cc1cc(=O)n2ccsc2n1 (configuration not stated) was read as GLD-1 TGE inh 11, E coli Lon inh 10, EBV gp42 inh 29 and BCLXL inh 33*.
For O=C(CNS(=O)(=O)c1ccc([N+](=O)[O-])cc1)N/N=C/c1ccc(O)cc1O the results were MEX-5 binding -57*, GLD-1 TGE inh 9, E coli Lon inh 1 and BCLXL inh 4.
For CCCCC(=Nc1ccc(N)cc1)C1=C(O)C(C(=O)OC)C(C)(C)CC1=O (configuration not stated) the results were MEX-5 binding 1, GLD-1 TGE inh 8, E coli Lon inh 5, EBV gp42 inh -10 and BCLXL inh 32*.
For O=C1C2ON(c3ccccc3)C(c3ccncc3)C2C(=O)N1c1ccc(Br)cc1 (configuration not stated) the results were MEX-5 binding 2, GLD-1 TGE inh 2, E coli Lon inh -11, EBV gp42 inh -7 and BCLXL inh 2.
OCCOCCN1CCN(C2=Nc3ccccc3Sc3ccccc32)CC1 was read as MEX-5 binding 1, GLD-1 TGE inh 1, E coli Lon inh -2, EBV gp42 inh -11 and BCLXL inh 1.
Nc1nonc1-n1nnc(C(=O)N/N=C/c2cc(Br)cs2)c1-c1ccccc1 was read as MEX-5 binding -1, GLD-1 TGE inh 4, E coli Lon inh -22 and BCLXL inh 3.
`NC(=S)n1[nH]c(-c2ccc([N+](=O)[O-])cc2)c(N=Nc2ccc(Cl)cc2)c1=O` gave E coli Lon inh -1 and EBV gp42 inh 92*.
Screening O=C1NCCCC2c3cc(O)c4ccccc4c3OC12N1CCCCC1 (configuration not stated) returned GLD-1 TGE inh 27, EBV gp42 inh -17 and BCLXL inh 52*.
`CN(CC(=O)Nc1cccc(F)c1)C(=O)CN1C(=O)C2CCCCC2C1=O` (configuration not stated) gave GLD-1 TGE inh 2, E coli Lon inh 2 and BCLXL inh -1.
Clc1ccc(-c2nc(-c3cc4cc(Cl)ccc4o3)cs2)cc1 was read as MEX-5 binding 1, GLD-1 TGE inh 2, E coli Lon inh -8, EBV gp42 inh -17 and BCLXL inh 7.
Screening O=C(c1ccc2nc(-c3ccco3)c(-c3ccco3)nc2c1)N1CCN(c2ncccn2)CC1 returned MEX-5 binding -5, GLD-1 TGE inh 15, E coli Lon inh 4, EBV gp42 inh 45 and BCLXL inh 38*.
CCCCNC(=O)c1ccc2nc(-c3ccco3)c(-c3ccco3)nc2c1 was read as MEX-5 binding 0, GLD-1 TGE inh 8, E coli Lon inh 2, EBV gp42 inh 10 and BCLXL inh 41*.
`COc1nc(NCCC2=CCCCC2)nc(OC)n1` gave MEX-5 binding 0, GLD-1 TGE inh 10, E coli Lon inh -9, EBV gp42 inh 138* and BCLXL inh 2.
Screening O=C(Nc1nccs1)c1cccc(N2C(=O)c3cccc4c([N+](=O)[O-])ccc(c34)C2=O)c1 returned MEX-5 binding -4, GLD-1 TGE inh 69*, E coli Lon inh 10, EBV gp42 inh 20 and BCLXL inh 43*.
For C/C(N)=C(/C#N)C(=O)CSc1nnc(Nc2ccccc2)s1 the results were MEX-5 binding -1, GLD-1 TGE inh -4, E coli Lon inh -5, EBV gp42 inh 124* and BCLXL inh -10.
`O=S1(=O)CCC(NC(=S)N2CCOCC2)C1` (configuration not stated) gave GLD-1 TGE inh 3, E coli Lon inh -6, EBV gp42 inh -1 and BCLXL inh -4.
For Cc1ccc(C2C(C(=O)c3ccco3)=C(O)C(=O)N2c2ncccn2)cc1 (configuration not stated) the results were MEX-5 binding 2, GLD-1 TGE inh 2, E coli Lon inh -1, EBV gp42 inh -10 and BCLXL inh 7.

Source: PubChem BioAssay
